Test results as given in PubChem BioAssay (NCI).
Compounds without any hit were thinned out: in the full panel of roughly 83,000, 20% have a hit.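 Step 1: grow cells in 96-well plates. Step 2: add test compound at a single concentration. Step 3: incubate 48 h. Step 4: record percent growth.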 Active and inactive are the calls of the source. The calls were made as follows: active = growth percent below 10; inactive = the rest.

Columns and labels:
Assay in all cases: NCI-60 one-dose screen, 48 h (100 = growth as untreated, 0 = no growth, -100 = all killed)
Conditions in all cases: 10 µM unless noted
HCT-15 colon = system: HCT-15 colon
HT29 colon = system: HT29 colon
SNB-75 CNS = system: SNB-75 CNS
SNB-19 CNS = system: SNB-19 CNS
U251 CNS = system: U251 CNS
PC-3 prostate = system: PC-3 prostate
SK-MEL-5 melanoma = system: SK-MEL-5 melanoma
UACC-62 melanoma = system: UACC-62 melanoma
LOX IMVI melanoma = system: LOX IMVI melanoma
SK-MEL-28 melanoma = system: SK-MEL-28 melanoma
EKVX NSCLC = system: EKVX NSCLC
SN12C renal = system: SN12C renal
UO-31 renal = system: UO-31 renal
TK-10 renal = system: TK-10 renal
ACHN renal = system: ACHN renal
CAKI-1 renal = system: CAKI-1 renal
A498 renal = system: A498 renal
CCRF-CEM leukemia = system: CCRF-CEM leukemia
MOLT-4 leukemia = system: MOLT-4 leukemia
SK-MEL-2 melanoma = system: SK-MEL-2 melanoma

Measured: growth

COc1ccc(C(=O)C2C(C#N)C(C#N)C3C=Cc4ccccc4N32)cc1 (stereo unspecified)
inactive: HCT-15 colon 16.9% | SNB-19 CNS 32.7% | U251 CNS 34.6% | PC-3 prostate 29.2% | SK-MEL-5 melanoma 15.2% | UACC-62 melanoma 57.6% | LOX IMVI melanoma 43.5% | SK-MEL-28 melanoma 57.6% | EKVX NSCLC 56.7% | SN12C renal 32.7% | UO-31 renal 42% | TK-10 renal 91.9% | ACHN renal 44% | CAKI-1 renal 27.4% | CCRF-CEM leukemia 16.2% | MOLT-4 leukemia 37.5%
active: HT29 colon 8.8% | SNB-75 CNS -21.3% | A498 renal -9.53%

CN(C)c1ccc(Nc2c3ccccc3nc3cc(NC(=O)CCN4CCCC4)ccc23)cc1
active: HCT-15 colon -18.4% | HT29 colon 1.99% | SNB-75 CNS -0.0133% | SNB-19 CNS -7.13% | U251 CNS -48.6% | PC-3 prostate -25.4% | SK-MEL-5 melanoma 0.523% | LOX IMVI melanoma -74.8% | SK-MEL-28 melanoma -34.7% | EKVX NSCLC 9.96% | SN12C renal -7.36% | UO-31 renal -53.1% | TK-10 renal -12.7% | ACHN renal 1.64% | CAKI-1 renal -47.6% | CCRF-CEM leukemia -15% | MOLT-4 leukemia -8.89%
inactive: UACC-62 melanoma 15.5%

COC(=O)N[C@H]1CCc2c(Cl)c(OC)c(OC)c(OC)c2-c2ccc(SC)c(=O)cc21
inactive: HT29 colon 13% | SNB-75 CNS 28% | SNB-19 CNS 26.3% | U251 CNS 21.5% | PC-3 prostate 21.1% | UACC-62 melanoma 36.9% | LOX IMVI melanoma 13.3% | SK-MEL-28 melanoma 60.8% | SK-MEL-2 melanoma 42.4% | SN12C renal 21.1% | UO-31 renal 22.7% | TK-10 renal 45.9% | ACHN renal 30.9% | CAKI-1 renal 15.1%
active: HCT-15 colon 9.73% | SK-MEL-5 melanoma -37.4% | CCRF-CEM leukemia 1.53% | MOLT-4 leukemia 3.99%

CCN1C(=O)/C(=C/C(=O)OC)S/C1=N\NC(=O)c1cc2ccc1/C=C\c1ccc(cc1)/C=C\2
inactive: HCT-15 colon 68.4% | HT29 colon 45.2% | SNB-75 CNS 78.8% | SNB-19 CNS 85.6% | U251 CNS 84.4% | PC-3 prostate 56.7% | SK-MEL-5 melanoma 92.5% | UACC-62 melanoma 78.6% | LOX IMVI melanoma 73.5% | SK-MEL-28 melanoma 100% | SK-MEL-2 melanoma 94.2% | SN12C renal 95% | UO-31 renal 79% | TK-10 renal 93.5% | ACHN renal 93.4% | CAKI-1 renal 89.5% | CCRF-CEM leukemia 33.9% | MOLT-4 leukemia 37.2%

Cn1nc(CC#N)c2c(=N)n(N)cnc21
inactive: HCT-15 colon 111% | HT29 colon 116% | SNB-75 CNS 87.4% | SNB-19 CNS 111% | U251 CNS 99.4% | PC-3 prostate 96.2% | SK-MEL-5 melanoma 111% | UACC-62 melanoma 103% | LOX IMVI melanoma 103% | SK-MEL-28 melanoma 121% | SK-MEL-2 melanoma 113% | SN12C renal 98.6% | UO-31 renal 80.1% | TK-10 renal 104% | ACHN renal 108% | CAKI-1 renal 95.3% | CCRF-CEM leukemia 126% | MOLT-4 leukemia 94.7%

CCNC(=O)Oc1ccc(/C(=C(\C)c2ccccc2)c2ccc(OCCCN(C)C)cc2)cc1
inactive: HCT-15 colon 52.1% | SNB-75 CNS 90.9% | SNB-19 CNS 88.3% | U251 CNS 66.3% | PC-3 prostate 73.3% | SK-MEL-5 melanoma 80.9% | UACC-62 melanoma 76.1% | LOX IMVI melanoma 67.1% | SK-MEL-28 melanoma 58% | SK-MEL-2 melanoma 97.2% | SN12C renal 81.1% | UO-31 renal 55.4% | TK-10 renal 84.5% | ACHN renal 98.1% | CAKI-1 renal 84.3% | CCRF-CEM leukemia 82.7% | MOLT-4 leukemia 65.8%
active: HT29 colon 9.13%

O=C(Nc1cccc(C(=O)N2CCc3ccc(Cl)cc32)c1)c1ccco1
active: SNB-75 CNS 0.916%
inactive: HCT-15 colon 24.2% | HT29 colon 15.9% | SNB-19 CNS 37.6% | U251 CNS 36.7% | PC-3 prostate 69.7% | SK-MEL-5 melanoma 24.3% | UACC-62 melanoma 36.3% | LOX IMVI melanoma 35.9% | SK-MEL-28 melanoma 59.9% | SK-MEL-2 melanoma 25.8% | SN12C renal 49.6% | UO-31 renal 45.1% | TK-10 renal 77.6% | ACHN renal 48.2% | CAKI-1 renal 29.6% | CCRF-CEM leukemia 29.4% | MOLT-4 leukemia 30.1%

Clc1ccc(-c2ccc(CNCC3CCNCC3)o2)c(-c2ccccc2)c1
active: HCT-15 colon -76.3% | HT29 colon -78.6% | SNB-75 CNS -90.8% | SNB-19 CNS -68.1% | U251 CNS -88.8% | PC-3 prostate -81.8% | SK-MEL-5 melanoma -99.1% | UACC-62 melanoma -90.8% | LOX IMVI melanoma -86.7% | SK-MEL-28 melanoma -90% | EKVX NSCLC -15% | SN12C renal -75.6% | UO-31 renal -95.1% | TK-10 renal -85.3% | ACHN renal -96.8% | CAKI-1 renal -85.3% | A498 renal 6.29% | CCRF-CEM leukemia -62.7% | MOLT-4 leukemia -62.7%

N#Cc1c(NC(=O)NCc2ccccc2)sc2c1CCCC2
inactive: HCT-15 colon 20.3% | HT29 colon 12.8% | SNB-75 CNS 27% | SNB-19 CNS 34.1% | U251 CNS 26.1% | PC-3 prostate 26.9% | SK-MEL-5 melanoma 13.3% | UACC-62 melanoma 39.3% | LOX IMVI melanoma 24% | SK-MEL-28 melanoma 64.9% | EKVX NSCLC 57.8% | SN12C renal 35.3% | UO-31 renal 47.2% | TK-10 renal 49.1% | ACHN renal 46.2% | CAKI-1 renal 38.1% | CCRF-CEM leukemia 16.6% | MOLT-4 leukemia 17.7%

CCCCCC(=O)Oc1ccc(/C(=C(/C)Cc2ccc(OC)cc2)c2ccc(OCCCN(C)C)cc2)cc1
active: SK-MEL-28 melanoma -1.63%
inactive: HCT-15 colon 24.6% | HT29 colon 10.8% | SNB-75 CNS 77% | SNB-19 CNS 84.1% | U251 CNS 56.2% | PC-3 prostate 86.2% | SK-MEL-5 melanoma 63.5% | UACC-62 melanoma 47.7% | LOX IMVI melanoma 50.7% | SK-MEL-2 melanoma 114% | SN12C renal 79.5% | UO-31 renal 58.6% | ACHN renal 91.9% | CAKI-1 renal 78.3% | CCRF-CEM leukemia 68.1% | MOLT-4 leukemia 53.5%

COc1cccc(-c2nc3occn3c2-c2ccnc(NCCCNS(=O)(=O)c3ccc(C(F)(F)F)cc3)n2)c1
inactive: HCT-15 colon 85.3% | HT29 colon 73.5% | SNB-75 CNS 103% | SNB-19 CNS 105% | U251 CNS 84.1% | PC-3 prostate 75.9% | SK-MEL-5 melanoma 68.6% | UACC-62 melanoma 67.3% | LOX IMVI melanoma 87.5% | SK-MEL-28 melanoma 97.5% | EKVX NSCLC 92.8% | SN12C renal 85.4% | UO-31 renal 71.5% | TK-10 renal 106% | ACHN renal 89.3% | CAKI-1 renal 75.3% | CCRF-CEM leukemia 93.9% | MOLT-4 leukemia 69%

C=C1C(=O)O[C@H]2[C@H]1CC/C(CNC(=O)CCc1ccc(OC)cc1)=C\CC[C@@]1(C)O[C@@H]21
inactive: HCT-15 colon 37.1% | HT29 colon 12.1% | SNB-75 CNS 116% | SNB-19 CNS 80.3% | U251 CNS 87.9% | PC-3 prostate 72.1% | SK-MEL-5 melanoma 92.8% | UACC-62 melanoma 47.3% | LOX IMVI melanoma 70.3% | SK-MEL-28 melanoma 59.5% | SK-MEL-2 melanoma 74.5% | SN12C renal 35.9% | UO-31 renal 53% | TK-10 renal 33.5% | ACHN renal 31.6% | CAKI-1 renal 38.1% | MOLT-4 leukemia 67.8%
active: CCRF-CEM leukemia 4.85%

COc1ccc2[nH]c(=O)c(CN3CCN(c4nccc(-c5ccc(Cl)cc5)n4)CC3)cc2c1
inactive: HCT-15 colon 91.8% | HT29 colon 78.2% | SNB-75 CNS 99.9% | SNB-19 CNS 78.8% | U251 CNS 81.2% | PC-3 prostate 73.6% | SK-MEL-5 melanoma 94.6% | UACC-62 melanoma 94.4% | LOX IMVI melanoma 99.6% | SK-MEL-28 melanoma 95.8% | SK-MEL-2 melanoma 93.1% | SN12C renal 88.8% | UO-31 renal 80.7% | TK-10 renal 104% | ACHN renal 81.9% | CAKI-1 renal 86.7% | CCRF-CEM leukemia 85.1% | MOLT-4 leukemia 75.5%

Nc1nc(Nc2ccccc2SSc2ccccc2Nc2nc(N)nc(-c3cccs3)n2)nc(-c2ccsc2)n1
active: UO-31 renal -45.5%
inactive: HCT-15 colon 56.7% | HT29 colon 98.7% | SNB-75 CNS 98.3% | SNB-19 CNS 87.7% | U251 CNS 53.1% | PC-3 prostate 57.2% | SK-MEL-5 melanoma 94.7% | UACC-62 melanoma 71% | LOX IMVI melanoma 35.9% | SK-MEL-28 melanoma 98.7% | EKVX NSCLC 77.3% | SN12C renal 27.3% | TK-10 renal 118% | ACHN renal 65.3% | CAKI-1 renal 20% | CCRF-CEM leukemia 60.5% | MOLT-4 leukemia 63.2%

N#Cc1cc(-c2nc3ccccc3s2)c(=O)n(NS(=O)(=O)c2ccccc2)c1N
inactive: HCT-15 colon 108% | HT29 colon 107% | SNB-75 CNS 73.1% | SNB-19 CNS 103% | U251 CNS 102% | PC-3 prostate 102% | SK-MEL-5 melanoma 101% | UACC-62 melanoma 97.1% | LOX IMVI melanoma 99.4% | SK-MEL-28 melanoma 121% | SK-MEL-2 melanoma 104% | SN12C renal 99.9% | UO-31 renal 72.7% | TK-10 renal 137% | ACHN renal 99.5% | CAKI-1 renal 81.8% | CCRF-CEM leukemia 105% | MOLT-4 leukemia 107%

COc1ccc(C(=O)c2cc(C)c(OC)c(C)c2)c(OC)c1OC(=O)C(Cl)Cl
inactive: HT29 colon 22.4% | SNB-75 CNS 56.3% | SNB-19 CNS 22.2% | U251 CNS 13.5% | PC-3 prostate 19.1% | UACC-62 melanoma 29.3% | LOX IMVI melanoma 20.3% | SK-MEL-28 melanoma 53.3% | SK-MEL-2 melanoma 24.4% | SN12C renal 30.1% | UO-31 renal 35.3% | TK-10 renal 50.9% | ACHN renal 18.3% | CAKI-1 renal 39.8% | CCRF-CEM leukemia 11.1% | MOLT-4 leukemia 20.7%
active: HCT-15 colon 3.34% | SK-MEL-5 melanoma -20.8%

Cc1c(C(=O)NCCC(=O)NO)sc2ncnc(Nc3ccc(F)c(Cl)c3)c12
inactive: HCT-15 colon 102% | HT29 colon 104% | SNB-75 CNS 97.5% | SNB-19 CNS 98.9% | U251 CNS 102% | PC-3 prostate 104% | SK-MEL-5 melanoma 102% | UACC-62 melanoma 102% | LOX IMVI melanoma 98.8% | SK-MEL-28 melanoma 112% | SK-MEL-2 melanoma 101% | SN12C renal 103% | UO-31 renal 84.8% | ACHN renal 102% | CAKI-1 renal 96.6% | CCRF-CEM leukemia 105% | MOLT-4 leukemia 115%
